High-throughput results from PubChem BioAssay.
Only some compounds are listed: those with a hit (about 7.1% of all), similar ones and a draw of the others.
MARV entry inh = qHTS for Inhibitors of binding or entry into cells for Marburg Virus; Potency, µM (top dose mostly 49.2 µM), for the others: at the top dose activity change, negative = inhibition, most hits filed as inhibitors; AID 720532, 2013; 18,000 tested, 6.5% active; Marburg virus pseudotype entry/binding inhibition, cell-based
LASV entry inh = qHTS for Inhibitors of binding or entry into cells for Lassa Virus; Lassa virus pseudotyped entry inhibition, cell-based qHTS; Potency, µM (titrated, usually from 49.2 µM), without a hit: top-dose activity change, negative = inhibition, usual class: inhibitors; 18,000 tested, 4.1% active; AID 720533, 2013
An asterisk follows results filed as active; u = inconclusive; x = not tested or not shown; ! = a repeat was not active; [ ] = dose if it differs, or a comment. The call rests on the fitted dose curve; tested in HEK293 cells. On the % scale 0 is the no-effect control and ±100 the full control effect; potency means the concentration at half of the fitted maximal effect.

SMILES	MARV entry inh	LASV entry inh
CCN1C(=O)NC(c2cccc(F)c2)C(C(=O)OC)=C1C (centres undefined)	19%[8.59 µM]	7%[8.59 µM]
CCCCOc1cc(C(=O)OCCN(CC)CC)ccc1N	-16%[17.8 µM]	-15%[17.8 µM]
COC(=O)[C@H]1[C@H](CCc2ccccc2)NC(=O)N(Cc2ccccc2)[C@H]1C	-15%[8.59 µM]	x
C=CC[C@@](C(C)=O)(C(=O)OC)[C@@H](NC(=O)OC(C)(C)C)c1ccccc1	30%[8.59 µM]	12%[8.59 µM]
CCCN(CCC)C1CCc2cccc(O)c2C1 (centres undefined)	22µM*	32µM*
COc1cc2c(c(OC)c1OC)C1(c3ccccc3)CCCCCC1[C@@H]2NC(=O)C(F)(F)F (some centres undefined)	-15%[8.59 µM]	x
CC[C@@H](C(=O)[C@@H](C)[C@@H](O)[C@H](C)CCc1ccc(C)c(O)c1C(=O)O)C1O[C@](CC)(C2CC[C@](O)(CC)[C@H](C)O2)C[C@@H]1C (some centres undefined)	u	7.1µM*
CCN(CC)CCOc1ccc2nc(N(C)C)sc2c1	-3%	12%
O=C(NCCCN1CCCCCC1)C(c1ccccc1)C1CCCCC1 (centres undefined)	10µM*	u
COC(=O)C1=C(C)N(Cc2ccccc2)C(=S)NC1CCc1ccccc1 (centres undefined)	38%[8.59 µM]	-3%[8.59 µM]
Cc1ccc(/C=C2/CNC/C(=C\c3ccc(C)cc3)C2=O)cc1	3.5µM*	11µM*
COC(=O)C1=C(C)N(Cc2ccccc2)C(=O)NC1c1cccc(C(F)(F)F)c1 (centres undefined)	17%[8.59 µM]	5%[8.59 µM]
Cc1nc2ccccc2nc1CN1CCOc2ccc(C3(O)CCN(c4ccccc4F)CC3)cc2C1	-30%	u
Oc1ccc(C2Oc3cc(O)cc(O)c3CC2O)cc1 (centres undefined)	-4%	-4%
Cc1c(-c2ccc(Cl)cc2)noc1C1CCN(CCc2ccccc2)CC1	u	0%
O=[N+]([O-])c1ccc2c(c1)S(=O)(=O)C=C2	6.3µM*	11µM*
CCCCC/C=C\C/C=C\C/C=C\C/C=C\CCCC(=O)Nc1ccc(O)cc1C	u	13µM*
Cc1cc(Cl)cc2c(N=Nc3ccc(S(N)(=O)=O)cc3)c(O)[nH]c12	-24%	-24%
COC(=O)c1c(C)cc(OC(=O)c2c(C)cc(O)c(C=O)c2O)c(C)c1O	u	7.9µM*
CCCNC(=O)OC[C@H]1O[C@H](CCON=C(C)CCC(=O)OC[C@H]2O[C@H](C#Cc3ccccc3)C=C[C@H]2Oc2ccc(C)cc2)C=C[C@H]1Oc1ccc(OC)cc1	-29%[8.59 µM]	4%[8.59 µM]
Cc1c(O)cccc1C(=O)N[C@@H](CSc1ccccc1)[C@H](O)CN1C[C@H]2CCCC[C@H]2C[C@H]1C(=O)NC(C)(C)C	11µM*	28µM*
O=C(NC(CC1=CCCCC1)c1ccc2c(c1)OCO2)C(F)(F)F (centres undefined)	47%[8.59 µM]	27%[8.59 µM]
CCCCn1c(C)cc2c(c1=O)[C@H]1O[C@](c3ccsc3)(Cc3cc(OC)c(OC)cc31)O2	u	4%[8.59 µM]
CN1CCC(=C2c3ccccc3CC(=O)c3sccc32)CC1	7.1µM*!	u
COC(=O)C1=C[C@@H]([C@@H](C)[C@H](OC)c2ccccc2Br)[C@@H]2OCC[C@H]12	40%[8.59 µM]	32%[8.59 µM]
SMILES	MARV entry inh	LASV entry inh
CC(=O)[C@@]12C3[C@@H](CCN3C(=O)N[C@H]1c1ccccc1)[C@H]2c1ccccc1 (some centres undefined)	21%[8.59 µM]	-4%[8.59 µM]
COC(=O)CC=C[C@@H](C)[C@@H](C=NO[C@H](C)c1cn([C@H](CO)Cc2ccccc2)nn1)NS(=O)(=O)c1ccc(C)cc1	22%[8.59 µM]	36%[8.59 µM]
COc1ccc(C2CC(=O)c3ccc(OC)cc3O2)cc1 (centres undefined)	-5%	2%
C[C@H]1CCC[C@H](O)CCCCCc2cc(O)cc(O)c2C(=O)O1	14%	-26%
CC(C)[C@@H](OCc1ccccc1)[C@H](C)CON=C1[C@H]2CCn3c(=O)n(-c4ccccc4)c(=O)n3[C@@H]2[C@H](O)[C@@H]2O[C@H]12	25%[8.59 µM]	10%[8.59 µM]
Cc1cc(OCCOCC[N+](C)(C)Cc2ccccc2)ccc1C(C)(C)CC(C)(C)C	22µM*	25µM*
CCCCN1CC(COCc2ccccc2)Oc2cccc(Oc3ccc(C)cc3)c2S1(=O)=O (centres undefined)	-25%	x
COc1ccc(O)c(CN2CCC3(CC2)c2ccccc2[C@@H](NC(=O)c2cccc(F)c2)[C@@H]3OC)c1	u	-28%
C=C1CCC(O)C/C1=C\C=C1/CCCC2(C)C1CCC2C(C)/C=C/C(C)C(C)C (centres undefined)	27%	-29%
C=C(CCN1C=C(C(C)=O)C(c2ccccc2)NC1=O)c1ccc(OC)cc1 (centres undefined)	12%[8.59 µM]	0%[8.59 µM]
COC[C@H]1O[C@H](c2ccccc2)C=C[C@H]1OCC=C(C)C	42%[8.59 µM]	17%[8.59 µM]
CC(=O)OC1CC(OC(C)=O)[C@]2(C)C(CC(OC(C)=O)[C@]3(C)C2CC[C@@]2(C)C(c4ccoc4)C(=O)C4O[C@]432)C1(C)C (some centres undefined)	16µM*	-16%
CC(=O)OC1C[C@@]2(C)C(c3ccoc3)OC(=O)C3O[C@@]32[C@]2(C)C(OC(C)=O)CC3C(C)(C)C(OC(C)=O)CC(OC(C)=O)[C@@]3(C)C12 (some centres undefined)	2%	7%
O=C(NC1CCN(Cc2ccccc2)C1)c1cnn(-c2ncc3c(n2)-c2ccccc2CC3)c1C1CC1 (centres undefined)	5µM*	-15%
